# Test results from PubChem BioAssay (NCATS).
# Results filed as inconclusive are left out. Entries that show only a call come without a potency. Active and inactive are the calls of the source. Calls follow the shape of the dose curve; as a rule, active = well fitted cell-killing curve with a large enough effect; inconclusive = small, poorly fitted or top-dose-only effect, or effect the other way; inactive = no such curve, though single readings can be large or run the other way.
# Test: Quantitative High-Throughput drug screen in 47 multiple myeloma cell lines against the NCATS MIPE library collection: KMS27_JCRB cell viability assay (AID 1918970); also: nearly all actives have a fitted effect of over 30% in size
# Conditions: KMS27 myeloma cells, CellTiter-Glo ATP viability, 48 h; series mostly up to 45.8 µM
# Summary of the method: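 Viability inhibition screen, 48 h compound exposure, luminescent ATP read-out.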
# Potency is read from the fitted curve at half-maximal effect.
row,SMILES,Potency
1,CN1C(=O)CCS(=O)(=O)C1c1ccc(Cl)cc1 (stereo not given),inactive
2,C[C@](O)(CS(=O)(=O)c1ccc(F)cc1)C(=O)Nc1ccc(C#N)c(C(F)(F)F)c1,inactive
3,O=P1(N(CCCl)CCCl)NCCCO1 (stereo not given),20.9 µM (active)
4,COc1cc(OC)c(OC)cc1C=O,0.0047 µM (active)
5,C[C@]12CC[C@@H]3c4ccc(OC(=O)N(CCCl)CCCl)cc4CC[C@H]3[C@@H]1CC[C@@H]2OP(=O)(O)O,inactive
6,CC(NC(C)(C)C)C(=O)c1cccc(Cl)c1 (stereo not given),inactive
7,CC(C)C[C@H](CN)CC(=O)O,inactive
8,CCC1(c2ccc(N)cc2)CCC(=O)NC1=O (stereo not given),inactive

# Test: Quantitative High-Throughput drug screen in 47 multiple myeloma cell lines against the NCATS MIPE library collection: KMS12BM_JCRB cell viability assay (AID 1918971); also: nearly all actives have a fitted effect of over 35% in size
# Conditions: KMS12BM myeloma viability, CellTiter-Glo ATP, 48 h; series mostly up to 45.8 µM
# Summary of the method: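 We plated 500 myeloma cells per well, pinned in MIPE 4.0 compounds, and incubated for 48 hours at 37C. ATP was then quantified with CellTiter-Glo, with DMSO and media-only wells defining 100% and 0%.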
row,SMILES,Potency
1,C[C@]12CCC(=O)C=C1CC[C@@H]1[C@H]3CC[C@](C)(O)[C@@]3(C)CC[C@@H]12,34 µM (active)
2,CN1C(=O)CCS(=O)(=O)C1c1ccc(Cl)cc1 (stereo not given),inactive
3,C[C@](O)(CS(=O)(=O)c1ccc(F)cc1)C(=O)Nc1ccc(C#N)c(C(F)(F)F)c1,26.4 µM (active)
4,C[C@]12CC[C@@H]3c4ccc(OC(=O)N(CCCl)CCCl)cc4CC[C@H]3[C@@H]1CC[C@@H]2OP(=O)(O)O,inactive
5,CN1C(=O)COc2c(C(=O)NC3CN4CCC3CC4)cc(Cl)cc21 (stereo not given),inactive
6,C[C@]12CC[C@H]3[C@@H](CC[C@@]45O[C@H]4C(O)=C(C#N)C[C@]35C)[C@H]1CC[C@H]2O,inactive
7,CC(C)C[C@H](CN)CC(=O)O,9.35 µM (active)
